Hits are enriched below; roughly 12% of the tested compounds scored in any of these assays.
BAZ2B block: BAZ2B (human) inhibition; AlphaScreen BAZ2B-H3K14Ac peptide displacement; Potency, µM (doses to about 114 µM), usual class: inhibitors; 4.4% of 360,000 active; AID 504333; further: nearly all actives have a fitted effect of over 60% in size
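Protein-peptide AlphaScreen: BAZ2B 50 nM, b-H3K14Ac 50 nM, 1x PBS pH 7.4 + 0.01% Tween-20. Preincubation 30 min RT; cpd 30 min RT (top 110 uM); beads 20 min RT, light-protected.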
JMJD2A Tudor: JMJD2A Tudor domain (human) inhibition | O75164 | AlphaScreen JMJD2A-Tudor / H3K4me3 peptide binding | Potency, µM (series often up to 114 µM), actives largely listed as inhibitors | 4.4% of 390,000 active; further: nearly all actives have a fitted effect of over 50% in size
Sfp inh: blocks B. subtilis Sfp PPTase activity; Potency, µM, usual class: inhibitors; Biochemical Sfp PPTase activity, qHTS; AID 1490; 3.5% of 310,000 active; Q9F4F7;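 further: the enzyme is Sfp with the accession as filed and its product quenches rhodamine fluorescence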
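Sfp 15 nM + cpd, 15 min RT; start w/ rhodamine-CoA 5 uM, BHQ-2-YbbR 12.5 uM (final); 50 mM Hepes pH 7.6, 10 mM MgCl2, 0.01% NP-40, 0.01% BSA; read 525/598 nm at 0 and 30 min.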
G9a inh: G9a (human) methyltransferase inhibition; Q96KQ7; G9a H3K9 monomethylation, AlphaScreen, 2 h; Potency, µM (series often up to 102 µM), actives largely listed as inhibitors; 8.8% of 350,000 active; AID 504332; further: nearly all actives have a fitted effect of over 75% in size
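Compounds were preincubated with 20 nM G9a for 15 min, after which biotinylated H3K9 peptide (500 nM) and SAM (20 uM) started a 2 h room-temperature reaction. Monomethylated product was quantified by antibody-based AlphaScreen chemiluminescence.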
HP1b chromo inh: HP1-beta chromodomain-methylated histone interaction inhibition; Potency, µM (highest dose often 114 µM), actives largely listed as inhibitors; AlphaScreen HP1-beta / biotin-H3K9me3 peptide binding; 0.56% of 390,000 active; further: nearly all actives have a fitted effect of over 70% in size
Target sequence (P83916 whole entry, looked up): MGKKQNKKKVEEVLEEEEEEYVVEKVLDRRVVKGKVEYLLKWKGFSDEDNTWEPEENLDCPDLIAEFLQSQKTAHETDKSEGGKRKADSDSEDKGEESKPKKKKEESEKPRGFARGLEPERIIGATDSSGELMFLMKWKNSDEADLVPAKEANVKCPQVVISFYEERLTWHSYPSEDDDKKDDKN
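AlphaScreen: HP1-beta (50 nM) preformed 30 min with biotin-H3(1-18)K9me3 peptide (50 nM) in PBS pH 7.4, 0.01% Tween-20. Compound added for 30 min at RT, then streptavidin donor/nickel chelate acceptor beads (10 ug/mL) for 30 min.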
PLK1 PBD block: inhibitors of human PLK1 polo-box domain binding; Plk1 PBD binding of FITC phosphopeptide, fluorescence polarization; P53350; AID 720504; Potency, µM, usual class: inhibitors; 2.8% of 360,000 active; further: series mostly up to about 57 µM; nearly all actives have a fitted effect of over 65% in size
Target sequence (P53350 whole entry, looked up, the tested form may be a part): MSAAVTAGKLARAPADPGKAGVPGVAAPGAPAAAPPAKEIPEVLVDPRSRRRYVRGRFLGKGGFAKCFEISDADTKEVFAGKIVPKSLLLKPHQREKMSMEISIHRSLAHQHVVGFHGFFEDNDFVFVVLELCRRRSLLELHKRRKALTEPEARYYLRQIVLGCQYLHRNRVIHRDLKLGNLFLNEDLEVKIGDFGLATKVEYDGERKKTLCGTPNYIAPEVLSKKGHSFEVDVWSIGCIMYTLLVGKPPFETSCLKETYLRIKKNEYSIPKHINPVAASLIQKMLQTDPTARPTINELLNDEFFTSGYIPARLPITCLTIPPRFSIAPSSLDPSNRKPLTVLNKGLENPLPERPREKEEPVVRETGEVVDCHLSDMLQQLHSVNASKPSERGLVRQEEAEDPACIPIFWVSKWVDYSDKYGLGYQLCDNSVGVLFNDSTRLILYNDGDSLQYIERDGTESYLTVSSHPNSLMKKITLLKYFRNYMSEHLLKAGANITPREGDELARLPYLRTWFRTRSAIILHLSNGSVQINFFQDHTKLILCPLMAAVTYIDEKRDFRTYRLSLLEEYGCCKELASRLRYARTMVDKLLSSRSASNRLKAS
Of the large screens only hits and unclear results are named; the others gave an inactive call; ! = a repeat was not active. The call rests on the fitted dose curve; in most records, active means well fitted curve in the direction sought with a large enough effect; inconclusive means small, poorly fitted or top-dose-only effect, or another doubt; inactive means no such curve, though single readings can be large; an effect the other way counts as inactive or inconclusive.

CCCSCCCNC(=O)c1cc2n(n1)CCCN(Cc1ccc(C)cc1)C2=O	none (no result: Sfp inh, PLK1 PBD block)
COc1ccc(-n2cc(-c3ccc4c(c3)OCO4)n(CC(=O)Nc3cccc(C)c3C)c2=O)c(OC)c1	BAZ2B block inconclusive, JMJD2A Tudor inconclusive, G9a inh 5µM (no result: Sfp inh, PLK1 PBD block)
Cc1ccc2nc(N(CCCN(C)C)C(=O)c3ccc4c(c3)CCCC4)sc2c1	BAZ2B block inconclusive, JMJD2A Tudor inconclusive, Sfp inh inconclusive, G9a inh inconclusive, HP1b chromo inh inconclusive
Cc1coc2c(C)c3oc(=O)c(CCC(=O)N[C@@H](C)C(=O)N[C@@H](Cc4ccccc4)C(=O)O)c(C)c3cc12	BAZ2B block inconclusive, JMJD2A Tudor 89µM (no result: G9a inh)
NC(=S)N/N=C/c1c[nH]c2ccc(OCc3ccccc3)cc12	BAZ2B block 35µM, JMJD2A Tudor inconclusive, Sfp inh 32µM, G9a inh 40µM, PLK1 PBD block inconclusive
O=c1[nH]c(SCc2c(Cl)cccc2Cl)nc2ccccc12	none
CCOc1ccccc1NC1=NCC(=O)N1Cc1ccc(F)cc1	BAZ2B block inconclusive, G9a inh 50µM
CC(Sc1ccc([N+](=O)[O-])cn1)C(=O)Nc1nccs1 (stereo unspecified)	G9a inh 7.94µM, PLK1 PBD block inconclusive
C/C(=N\N1CCN(c2ccccc2)CC1)c1ccco1	BAZ2B block inconclusive, G9a inh 56µM, PLK1 PBD block inconclusive
COc1cc(NC(=O)CSc2ncnc3sc4c(c23)CCC(C)C4)c(C(=O)O)cc1OC (stereo unspecified)	Sfp inh 45µM, G9a inh 20µM, PLK1 PBD block 17µM
CC1(C)C2CCC1(C)C(NC(=O)COC(=O)c1ccc(S(C)(=O)=O)c([N+](=O)[O-])c1)C2 (stereo unspecified)	none (no result: BAZ2B block, Sfp inh, G9a inh, PLK1 PBD block)
COc1ccc(C(=O)c2cn(Cc3ccc(F)cc3)c3ccc(C)cc3c2=O)cc1	none (no result: Sfp inh, PLK1 PBD block)
Cc1nnc2c(N3CCN(c4ccccc4F)CC3)nc3ccc(C(=O)c4ccccc4)cc3n12	none (no result: Sfp inh, PLK1 PBD block)
CN1CCN(c2ncnc3ccc(-c4cccc(NS(C)(=O)=O)c4)cc23)CC1	none (no result: BAZ2B block, JMJD2A Tudor, HP1b chromo inh, PLK1 PBD block)
COc1ccc(-n2c(CNC(=O)c3ccc(S(=O)(=O)N4CCCC4)cc3)n[nH]c2=S)cc1	JMJD2A Tudor 7.9µM, G9a inh inconclusive
O=C(c1cc(-c2ccc(Br)cc2)on1)N1CCc2ccccc2C1	JMJD2A Tudor 50.1µM, PLK1 PBD block 33.6µM
COc1ccc(Cl)cc1NC(=O)NCCn1c(=O)oc2ccc(C)cc21	none (no result: Sfp inh, PLK1 PBD block)
CCOc1ccccc1Nc1nc(N)nc(CN(C)C2CCCCC2)n1	BAZ2B block 18µM, JMJD2A Tudor 50µM
Cc1ccc(C)c(CSc2nc3ccncc3n2CC(=O)Nc2ccc(N(C)C)cc2)c1	BAZ2B block inconclusive, JMJD2A Tudor inconclusive, G9a inh 5µM (no result: Sfp inh, PLK1 PBD block)
CCCC(=O)Nc1c(-c2ccccc2)[nH][nH]c1=O	none (no result: BAZ2B block, JMJD2A Tudor, Sfp inh, G9a inh, HP1b chromo inh)
COc1cccc(C=Nc2cc(C)on2)c1O	G9a inh inconclusive
Cc1onc(-c2ccccc2)c1C(=O)Nc1ccc(S(=O)(=O)N2CCOCC2)cc1	G9a inh 50.1µM
O=C(NCCc1ccccc1)C1CCCN1S(=O)(=O)c1ccccc1 (stereo unspecified)	none
Cc1ccc(C)c(S(=O)(=O)Nc2nc3ccc(S(N)(=O)=O)cc3s2)c1	JMJD2A Tudor 50µM, Sfp inh inconclusive, G9a inh 10µM, PLK1 PBD block inconclusive
CCN(Cc1ccncc1)S(=O)(=O)c1ccc(C(C)=O)cc1	Sfp inh 79µM, G9a inh inconclusive, PLK1 PBD block 19µM
CCN(CC(=O)Nc1c(F)cccc1F)C(=O)C1CC1C (stereo unspecified)	none (no result: Sfp inh)
OC(COCc1cccs1)CN1CCN(c2ccccc2Cl)CC1 (stereo unspecified)	none
COc1ccc(Cl)cc1NC(=O)C1CSC(c2ccncc2)=N1 (stereo unspecified)	Sfp inh inconclusive, G9a inh 11.2µM
CC(C(=O)Nc1cccc([N+](=O)[O-])c1)[n+]1ccccc1 (stereo unspecified)	BAZ2B block inconclusive, Sfp inh 20µM (no result: G9a inh)
Cc1cc(C)n(-c2ccc(C(C)C)cc2)c(=O)c1C#N	G9a inh inconclusive
Cc1cccc2nc(CSc3nncn3-c3ccccc3)cn12	G9a inh 40µM
COc1ccc2cc(CN(CCc3ccccc3)Cc3nnnn3CC3CCCO3)c(=O)[nH]c2c1 (stereo unspecified)	none
COc1ccccc1N1CCN(CC(O)COc2cc(C)cc(C)c2)CC1 (stereo unspecified)	BAZ2B block inconclusive, JMJD2A Tudor 79µM, G9a inh inconclusive (no result: Sfp inh, PLK1 PBD block)
O=C1c2ccccc2C(=O)C1(c1ccccc1)N1CCN(c2cccc(C(F)(F)F)c2)CC1	BAZ2B block inconclusive, JMJD2A Tudor inconclusive, G9a inh 10µM (no result: Sfp inh, PLK1 PBD block)
COc1ccc(NC(=O)C2=C(C)Nc3ncnn3C2c2ccccn2)cc1 (stereo unspecified)	BAZ2B block inconclusive, JMJD2A Tudor 89µM, G9a inh inconclusive (no result: Sfp inh, PLK1 PBD block)
COC(=O)c1sc(NC(=O)c2ccc([N+](=O)[O-])o2)c(C#N)c1C	BAZ2B block inconclusive, JMJD2A Tudor inconclusive, Sfp inh 25.1µM, G9a inh 12.6µM, HP1b chromo inh inconclusive, PLK1 PBD block inconclusive
COc1cccc(Cn2c(=O)c(-c3cc(F)cc(F)c3)nc3cnc(N(C)C)nc32)c1	none (no result: BAZ2B block, JMJD2A Tudor, HP1b chromo inh, PLK1 PBD block)
O=C(c1ccc2c(c1)N(Cc1cccc(Cl)c1)C(=O)c1ccccc1S2(=O)=O)N1CCc2ccccc21	G9a inh inconclusive (no result: Sfp inh, PLK1 PBD block)
COc1cc2c(cc1OC)CN(C(=O)c1ccc(N3CCCC3)c([N+](=O)[O-])c1)CC2	BAZ2B block 44.7µM, JMJD2A Tudor 50.1µM, HP1b chromo inh inconclusive (no result: Sfp inh)
Cn1c(SCc2ccc(Br)cc2)nnc1-c1cccs1	G9a inh inconclusive (no result: BAZ2B block)
CC(Sc1cccc[n+]1[O-])C(=O)Nc1cccc([N+](=O)[O-])c1 (stereo unspecified)	G9a inh inconclusive, PLK1 PBD block inconclusive (no result: BAZ2B block)
CN(CCC#N)C(=S)NC(=O)c1ccc(S(=O)(=O)N2CCOCC2)cc1	Sfp inh inconclusive, G9a inh 11µM, PLK1 PBD block inconclusive
O=C1C2CCCCN2C(=O)N1CCCN1CCN(c2ccc(F)cc2)CC1 (stereo unspecified)	JMJD2A Tudor inconclusive
Cc1ccc(NC(=S)Nc2ccc(C(C)C)cc2)cc1S(=O)(=O)N1CCCCCC1	Sfp inh 56µM, G9a inh 45µM, PLK1 PBD block inconclusive
CCCCCSc1nc2c(c(=O)[nH]c(=O)n2C)n1C(C)C	G9a inh 39.8µM, PLK1 PBD block inconclusive
O=C(NC(=S)Nc1ncccn1)c1ccccc1Cl	JMJD2A Tudor inconclusive, Sfp inh 32µM, G9a inh 79µM
Cc1ccccc1CNC(=O)C1CCCN(c2nnc(C)c3c(C)n(-c4ccccc4)nc23)C1 (stereo unspecified)	BAZ2B block inconclusive, JMJD2A Tudor inconclusive, G9a inh 56µM
S=P(N1CC1)(N1CC1)N1CC1	G9a inh 7.9µM!, HP1b chromo inh inconclusive, PLK1 PBD block inconclusive
COCCn1nnnc1C(c1cccc(C(F)(F)F)c1)N1CCN(Cc2ccccc2)CC1 (stereo unspecified)	BAZ2B block inconclusive, G9a inh 50µM
Clc1cccc(CSc2nc3ccncc3[nH]2)c1	Sfp inh inconclusive, G9a inh inconclusive
Cc1cc(C)n2nc(C(=O)Nc3cccnc3)nc2n1	none
Cc1ccc(CN2CC(C(=O)Nc3cc(S(C)(=O)=O)ccc3Cl)CC2=O)cc1 (stereo unspecified)	BAZ2B block 50µM, G9a inh inconclusive
COc1ccc(Cn2c(C)nc3c(c(=O)c4ccccc4n3C)c2=O)cc1	none
Cc1ccc(F)c(C2C3C=CCC(c4ccccc4)C3C(=O)N2Cc2ccccc2)c1 (stereo unspecified)	none (no result: BAZ2B block, G9a inh, PLK1 PBD block)
